Measured values as given in PubChem BioAssay (NCI).
This is part of a sample that, as a whole, favours compounds with a hit. Of some 83,000 tested, about 20% had one in any assay.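 Values shown are percent growth following 48 h exposure of cells in 96-well plates to a single concentration of compound; below 10 was considered active.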 A number with no mark means an inactive call. Active and inactive are the calls of the source.

Experiments:
Assay in all cases: NCI-60 one-dose screen, 48 h (100 = growth as untreated, 0 = no growth, -100 = all killed)
Settings in all cases: 10 µM unless noted
HCT-15 colon = system: HCT-15 colon
HT29 colon = system: HT29 colon
SNB-19 CNS = system: SNB-19 CNS
U251 CNS = system: U251 CNS
PC-3 prostate = system: PC-3 prostate
SK-MEL-5 melanoma = system: SK-MEL-5 melanoma
UACC-62 melanoma = system: UACC-62 melanoma
LOX IMVI melanoma = system: LOX IMVI melanoma
SK-MEL-28 melanoma = system: SK-MEL-28 melanoma
EKVX NSCLC = system: EKVX NSCLC
SN12C renal = system: SN12C renal
UO-31 renal = system: UO-31 renal
TK-10 renal = system: TK-10 renal
ACHN renal = system: ACHN renal
CAKI-1 renal = system: CAKI-1 renal
A498 renal = system: A498 renal
SK-MEL-2 melanoma = system: SK-MEL-2 melanoma
CCRF-CEM leukemia = system: CCRF-CEM leukemia
MOLT-4 leukemia = system: MOLT-4 leukemia

Structure (SMILES)	growth (HCT-15 colon)	growth (HT29 colon)	growth (SNB-19 CNS)	growth (U251 CNS)	growth (PC-3 prostate)	growth (SK-MEL-5 melanoma)	growth (UACC-62 melanoma)	growth (LOX IMVI melanoma)	growth (SK-MEL-28 melanoma)	growth (EKVX NSCLC)	growth (SN12C renal)	growth (UO-31 renal)	growth (TK-10 renal)	growth (ACHN renal)	growth (CAKI-1 renal)	growth (A498 renal)	growth (SK-MEL-2 melanoma)	growth (CCRF-CEM leukemia)	growth (MOLT-4 leukemia)
Nc1cc2c(cc1C(=O)c1cccc(F)c1)OCCO2	93.9%	100%	97.1%	94%	94.9%	109%	104%	95.6%	105%	92.5%	90.1%	68.8%	94%	105%	88.4%	96.5%			
O=C(NCc1cn(Cc2cccc(Oc3ccccc3)c2)nn1)c1cccnc1Nc1ccc(F)cc1	31.3%	38.3%	72.9%	55.3%	89.3%	40.8%	43%	54.4%	72.4%	61.8%	44.4%	59.3%	83.8%	72.3%	53.9%	26.5%			
COc1ccc(C2C=C(c3ccc(OC)c(OC)c3)N=C3SC=C(C)N32)c(Br)c1 (stereo not given)	92.8%	107%	110%	96.3%	103%	100%	106%	109%	110%		108%	94.8%	107%	95%	99.9%	115%	101%	101%	84%
COc1ccc(C(=O)c2cc(OC)c(OC)c(OC)c2OC)cc1O	30.2%	55.6%	40.6%	33.4%	68.4%	2.02% (active)	40.3%	38.7%	45.6%	93.8%	40.5%	56.5%	95.9%	54.5%	55.4%	67.7%			44.2%
COc1cc(-c2nn(-c3cccc(NC(=O)Nc4cccc(C(F)(F)F)c4)c3)cc2-c2ccncc2)ccc1Cl	5.28% (active)	-64% (active)	23.5%	-82.2% (active)	-23% (active)	-97.8% (active)	-76.1% (active)	-64.2% (active)	-18.6% (active)		7.22% (active)	7.94% (active)	2.65% (active)	6.54% (active)	11.5%	-5.17% (active)	-71.2% (active)	-9.68% (active)	-26.3% (active)
COC(=O)C(Sc1ccc(Cl)cc1)C1SC(=S)N(Cc2ccccc2)C1=O (stereo not given)	73.9%	111%	92.6%	90.3%	97.4%	101%	99.1%	74.9%	109%		82.3%	60.2%	115%	97.6%	100%	102%	96.3%	20.5%	62.1%
Fc1ccc(CNCCNc2ncnc3c2cnn3-c2ccccc2)cc1	92.4%	93.1%	94.1%	84%	86.6%	87.4%	101%	89.4%	110%		89.2%	62.1%	102%	100%	87.2%	77.1%	113%	86.9%	89.1%
O=C(/C=C/c1c[nH]c2ccccc12)c1ccc(O)c(CN2CCN(c3ccc(F)cc3)CC2)c1	93.5%	99%	94.1%	93.7%	84.7%	100%	101%	96.1%	107%		93.4%	59.4%	116%	92.1%	95.4%	98.5%	105%	93.2%	99.4%
O=C(Nc1cccc(-n2cc(-c3ccncc3)c(-c3ccc(Cl)c(O)c3)n2)c1)Nc1ccc(Cl)c(C(F)(F)F)c1	1.04% (active)	-6.5% (active)	-28.8% (active)	-70.4% (active)	-10.4% (active)	-100% (active)	-55.1% (active)	-75.8% (active)	-31.5% (active)		7.46% (active)	-6.09% (active)	-1.62% (active)	6.62% (active)	17.3%	11.1%	-60.4% (active)	-13.8% (active)	-22.1% (active)
O=C(Nc1cccc(-n2cc(-c3ccncc3)c(-c3ccc(Cl)c(O)c3)n2)c1)Nc1cccc(C(F)(F)F)c1	18.2%	77.8%	32.5%	15.8%	4.28% (active)	-25.5% (active)	10.4%	23.8%	29.4%		14.6%	24.8%	21.9%	11.2%	30.1%	17.7%	-25.7% (active)	10.6%	12.5%
COc1ccc(C(=O)N2NC(=O)/C(=C/c3cn(-c4ccccc4)nc3-c3ccccc3)N=C2c2ccccc2)cc1	98.2%	99%	88.6%	91.2%	95.3%	105%	93%	99.2%	105%	96.1%	95%	93.7%	103%	106%	95.6%	77.6%			85%
O=C(Nc1cccc(-n2cc(-c3ccncc3)c(-c3ccc(Cl)c(O)c3)n2)c1)Nc1ccc(Cl)c(Cl)c1	19.8%	45.9%	30.3%	12.4%	5.43% (active)	-40.2% (active)	14.9%	21.9%	24.6%		18%	21%	7.16% (active)	12.8%		31.1%	-25.4% (active)	13.7%	7.64% (active)
COc1cc(-c2nn(-c3cccc(NC(=O)c4ccc(N5CCOCC5)c(C(F)(F)F)c4)c3)cc2-c2ccncc2)ccc1Cl	16.7%	-13.3% (active)	45.1%	2.49% (active)	8.17% (active)	3.41% (active)	8.35% (active)	13.7%	28.4%		31%	24.6%	17.8%	21.3%		-29.7% (active)	-8.84% (active)	0.907% (active)	4.07% (active)
COc1cc(Nc2ncccc2C(=O)NCc2cn(Cc3cccc(Oc4ccccc4)c3)nn2)cc(OC)c1	32.9%	8.47% (active)	59.9%	34.7%	57.2%	19.5%	32.7%	43.6%	67%	46.2%	42.9%	49.8%	70.4%	53.6%	36.9%	24.2%			
O=C1c2ccccc2-c2ccccc2C1(Cl)Cl	-60.2% (active)	-38.4% (active)	-83.5% (active)	-90.1% (active)	-29.5% (active)	-95.5% (active)	-83.4% (active)	-31.8% (active)		-93.2% (active)	-76.1% (active)	-100% (active)	90%	-67% (active)	-92.1% (active)	101%	-71% (active)	11.2%	0.097% (active)
C=C1C(=O)O[C@@H]2[C@@H]3O[C@@](C)(CC/C=C(\C)CCC[C@@H]2C)[C@H](O)C[C@@H]13	38.9%	32.3%	84.3%	56.4%	39.8%	48.2%	17.2%	44%	80.5%	76.3%	47.3%	45%	32%	51.9%	39%	66.8%			16.8%
CC[N+](CC)=c1cc2oc3cc(N(C)C)ccc3nc-2cc1C	47.4%	28.3%	31.8%	1.74% (active)	10.8%	7.58% (active)	62.7%	16.8%		3.38% (active)	6.42% (active)	39.6%	54.6%	73%	46.7%	99.2%	19.4%	28.2%	21.8%
